Most compounds without a hit are left out; they make up all but 6.1% or so of the library.
D1 ag: Allosteric Agonists of the Human D1 Dopamine Receptor: qHTS. activation, % at 2 µM. hit rate 1% among 360,000. D(1A) dopamine receptor (Homo sapiens), P21728. AID 504660, 2011. HEK293 T-REx D1 cells, calcium flux, agonist mode; in the data active = activation above about 30%; also: 0% is about no effect
Target sequence (P21728 whole entry, looked up): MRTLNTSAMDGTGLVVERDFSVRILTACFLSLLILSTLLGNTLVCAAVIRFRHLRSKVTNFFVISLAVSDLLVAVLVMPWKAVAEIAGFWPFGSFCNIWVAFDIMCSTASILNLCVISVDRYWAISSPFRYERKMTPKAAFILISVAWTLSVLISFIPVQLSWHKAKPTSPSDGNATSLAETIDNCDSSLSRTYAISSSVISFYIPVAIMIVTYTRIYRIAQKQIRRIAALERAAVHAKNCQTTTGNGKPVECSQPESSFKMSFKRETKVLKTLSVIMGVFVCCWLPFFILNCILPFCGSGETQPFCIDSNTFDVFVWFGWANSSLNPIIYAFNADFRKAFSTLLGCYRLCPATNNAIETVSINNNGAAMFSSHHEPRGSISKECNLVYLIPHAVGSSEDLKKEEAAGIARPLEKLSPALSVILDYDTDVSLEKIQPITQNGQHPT
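Tetracycline-induced HEK293 TREx D1 cells, force-coupled to calcium signalling, were dye-loaded with a no-wash calcium kit. Compound was pin-added after a 10 s baseline. Fluorescence was read kinetically at 1 cycle/s for 180 s, with calcium rises flagged as agonism.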
ERG Ets-DNA blk: qHTS for Small Molecule Inhibitors of the ERG Ets/DNA interaction; hit rate 0.028% among 370,000; fluorescence polarization, His-ERG Ets domain / labelled DNA; Potency, µM (doses to about 76.9 µM), inactives show at the highest dose FP activity, negative = inhibition, most hits filed as inhibitors; AID 624246, 2012; active = well fitted inhibition curve with a large enough effect in the polarisation, with a control signal flat; inconclusive = small, poorly fitted or top-dose-only effect, or effect the other way, or a change in a side signal; inactive = no such curve, though single readings can be large or run the other way; the % refers to the polarisation;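 also: polarization taken with two DNA probes labelled with fluorescein and Texas red; potency is read from the fitted curve at half-maximal effect; % of control where 0% means no effect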
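His-tagged ERG Ets domain (1 uM in the protein solution; 300mM KCl, 50mM Tris-HCl, 1mM EDTA, 1mM DTT, pH 7.5) received compound, then a probe mix of 5 nM fluorescein-DNA and 100nM Texas-615-DNA. Fluorescence polarization was read for both dyes.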
DRD3 antagonist: qHTS of D3 Dopamine Receptor Antagonist: qHTS. hit rate 2.5% among 360,000. D3R cells, DiscoveRx beta-arrestin luminescence, antagonist mode; active compounds read low. max response, negative = inhibition, %. D(3) dopamine receptor (Homo sapiens), P35462; in the data active = max response below about -50%; inconclusive = no clear call, values can overlap the other calls; also: % is scaled to controls: 0 for no effect and ±100 for the full control effect
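Cells plated overnight at 1500 cells/well, then exposed to library compounds with dopamine controls for 90 minutes at 37 degrees C. DiscoveRx reagent added for 30–60 minutes at room temperature; luminescence read, quantitative HTS format.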
D3 ag: qHTS of D3 Dopamine Receptor Agonist: qHTS; D3R DiscoveRx beta-arrestin cells, luminescence, 90 min; max activation, %; D(3) dopamine receptor (Homo sapiens), P35462; AID 652048, 2013; hit rate 0.58% among 410,000; in the data active = max activation above about 30%; also: 0% is about no effect
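Agonist mode: compounds and dopamine controls were applied to plated cells for 90 min at 37 degrees C after an overnight attachment at 1500 cells/well. Luminescent read-out followed 30 - 60 minutes at room temperature with DiscoveRx detection reagent.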
D1 potentiator: Potentiators of Human D1 Dopamine Receptor: qHTS; D(1A) dopamine receptor (Homo sapiens), P21728; HEK293 TREx D1 cells, calcium flux, dopamine EC20 potentiation; potentiation, % at 10 µM; hit rate 0.036% among 360,000; AID 504651, 2011; in the data active = potentiation above about 30%; also: 0% is about no effect
D1 antag: Antagonist of Human D 1 Dopamine Receptor: qHTS | activity change, negative = inhibition, % at 10 µM | D(1A) dopamine receptor (Homo sapiens), P21728 | hit rate 3.2% among 360,000 | HEK293 TREx D1 cells, calcium flux, dopamine EC80; active compounds read low; in the data active = activity change below about -30%; also: % is scaled to controls: 0 for no effect and ±100 for the full control effect
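Tetracycline-induced HEK293 T-REx cells with force-coupled D1 receptor were loaded with a no-wash calcium dye. Compound was added after a 10 s baseline and read kinetically for 180 s; EC80 dopamine was then added and calcium flux followed another 180 s.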
* marks the source's active call; other numbers are inactive results; ? = inconclusive; . = no result shown; ! = not confirmed by another sample.

SMILES | D1 ag | ERG Ets-DNA blk | DRD3 antagonist | D3 ag | D1 potentiator | D1 antag
CC(C)CN(C(=O)CCCc1nc2ccccc2c(=O)[nH]1)c1c(N)n(Cc2ccccc2)c(=O)[nH]c1=O | 2 | 6% | 6 | 1 | -1 | -12
COc1cc(/C=C/C(=O)OCC(=O)NC(=O)NC23CC4CC(CC(C4)C2)C3)ccc1OCC#N | 3 | -6% | -53* | -7 | 4 | -8
Cc1cccc(N2CCN(Cc3nc(-c4ccccc4Cl)oc3C)CC2)n1 | 1 | -2% | 6 | -20 | -7 | -31*
CCN1CCCC1CNS(=O)(=O)c1c(C)cc(C)cc1C (stereo not given) | 4 | -13% | -100* | -19 | -1 | -5
Cc1cccc(NC(=S)N/N=C/c2ccc([N+](=O)[O-])s2)c1 | 12 | -5% | -97* | -6 | -4 | 5
CNC(=O)COC(=O)c1ccccc1C(=O)c1ccc(Cl)c([N+](=O)[O-])c1 | 1 | 4% | -61* | 0 | -5 | -13
CSc1ccc(/C=C(\C#N)C(=O)NC2CCCCC2)cc1 | 4 | . | -4 | 1 | -1 | 5
CCCCCNCc1ccc(OCc2ccc(Cl)nc2)c(OC)c1 | 16 | -5% | -27 | -24 | -5 | -11
CC(C)(C)OC(=O)NCCCCCNC(=O)c1nc[nH]c1C(=O)N1CCc2ccccc2C1 | . | -8% | 80 | 38* | . | .
CC(=O)c1ccc(OCc2cn(CC(=O)c3ccc(O)cc3)nn2)c(C)c1 | . | . | -24 | -6 | . | .
Cc1ccccc1NC(=O)COC(=O)c1ccc(CSc2ccc(Cl)cc2)cc1 | 179* | -16% | 42 | 11 | -13 | -15
CCCCCCc1cc2cc(S(=O)(=O)c3ccc(F)c(Cl)c3)c(=O)oc2cc1O | 51* | 40% | 30 | 69* | -5 | -10
COc1cccc(-n2nc(C(N)=O)c(O)cc2=O)c1 | 2 | 1% | -7 | -2 | 3 | -8
Cc1ccc(-n2c(Cc3cccn3C)nnc2SCC(=O)N2CCN(c3ccccc3)CC2)cc1 | 0 | -1% | -79* | -7 | 0 | 14
CCc1ccc(NC(=O)CN(c2cccc(C)c2)S(C)(=O)=O)cc1 | 1 | 3% | 8 | 34* | 1 | 1
O=C(c1ccc(-n2cncn2)c([N+](=O)[O-])c1)N1CCN(c2cccc(Cl)c2)CC1 | 1 | 11% | 3 | 11 | -3 | -19
O=C(NCC(c1ccc(F)cc1)N1CCOCC1)c1ccccc1F (stereo not given) | 1 | 0% | 10 | -3 | -9 | -39*
O=C(OC1CCCCC1=O)c1ccc(S(=O)(=O)Nc2ccccc2)cc1 (stereo not given) | 35* | 6% | 10 | -2 | 2 | -10
COc1ccccc1C(C)NCC(=O)NCC(=O)Nc1ccc(F)c(F)c1F (stereo not given) | 3 | -13% | -29 | -10 | -8 | -23
C=CCn1c(SCC(=O)N2CCOCC2)nc(O)cc1=O | 3 | 11% | 3 | -3 | -5 | 5
Cc1cccc(N2CCN(C(=O)c3cnn(-c4cccc(Cl)c4C)c3C3CCNCC3)CC2)c1C | 26 | 0% | . | 7 | -3 | -8
CCN(c1ccccc1)S(=O)(=O)c1ccc(Cl)c(NC(=O)COC(=O)C2CC2C)c1 (stereo not given) | 7 | 5% | 16 | -1 | -3 | -31*
Cc1ccc(-c2csc3ncnc(Sc4nnnn4C)c23)cc1 | 1 | . | . | . | -7 | -13
CCCCNc1ccc2oc(-c3ccc(OC)cc3)c(-c3ccc(OC)c(F)c3)c2c1 | . | 1% | 12 | 2 | . | .
CCOc1ccc(S(=O)(=O)N(CC(=O)Nc2ccc(OC)cc2OC)c2ccccc2)cc1 | 2 | 5% | . | -10 | -2 | 8
SMILES | D1 ag | ERG Ets-DNA blk | DRD3 antagonist | D3 ag | D1 potentiator | D1 antag
CCOC(=O)CN1C(=O)C(C)(C)Oc2ccc(C(=O)Nc3ccccc3OC)cc21 | 1 | 3% | -95* | 3 | -8 | 0
OC(c1ccccc1)c1ncc(-c2ccccc2Cl)[nH]1 (stereo not given) | . | . | 0 | 2 | . | .
Cc1ccc(/C=N/N(C)C2=NS(=O)(=O)c3ccccc32)cc1 | 9 | 10% | 5 | -6 | -2 | 5
Cc1ccc(S(=O)(=O)Nc2cccc(C(=O)NCC3(N4CCCCC4)CCCCC3)c2)cc1F | 0 | 14% | 0 | -4 | 6 | -15
Cc1ccc2c(c1)nnn2C1CCN(CC(=O)N2c3ccccc3CC2C)CC1 (stereo not given) | 2 | 6% | -70* | -9 | -4 | 10
Cc1ccc(/C=C/c2nc3ccccc3c(=O)[nH]2)cc1 | 2 | -6% | -16 | -5 | -4 | -40*
CCOC(=O)N1CCc2c(sc3nc[nH]c(=O)c23)C1 | 2 | 8% | -18 | 11 | -2 | -31*
CCCCOC(=O)c1ccc(NC(=O)COC(=O)C2CSC3(C)CCC(=O)N23)cc1 (stereo not given) | 22 | 2% | 3 | -12 | -7 | -46*
N#C/C(=C\c1cc([N+](=O)[O-])c(N2CCOCC2)cc1N1CCOCC1)c1nc2ccccc2[nH]1 | 2 | -1% | -79* | -2 | -4 | -3
CCOC(=O)C1(CCOc2ccccc2)CCN(Cc2ccc(-n3cccn3)cc2)CC1 | 14 | -5% | -71* | 1 | 3 | -10
Cc1cc(C)nc(N/N=C/c2ccc3c(c2)OCCO3)n1 | 2 | -5% | -5 | -3 | -5 | -32*
CC(=O)c1cccc(NC(=O)COC(=O)CCNS(=O)(=O)c2ccccc2)c1 | . | -12% | 7 | 1 | . | .
COc1ccc(Nc2nnc(-c3ccc(C)c(S(=O)(=O)N4CCN(C)CC4)c3)c3ccccc23)cc1 | -3 | 0% | . | -8 | 0 | -13
CCc1ccc(-n2nc(C)c3c(C)cc(=O)n(CC(=O)Nc4ccc(C)c(F)c4)c32)cc1 | 1 | -1% | . | -13 | 0 | -1
Cc1nn2cnc3sc4c(c3c2nc1=O)CCCC4 | -1 | 1% | 5 | 4 | -7 | -86*
COc1ccc(Cl)cc1NC(=O)CN(C)C(=O)Cc1ccc2c(c1)CCC2 | 0 | -18% | -17 | -4 | 4 | 8
O=C(O)c1ccc(NCc2cccnc2)c([N+](=O)[O-])c1 | 6 | -2% | -83* | -5 | 0 | 6
O=C(NCCN1CCC(n2c(=O)[nH]c3ccccc32)CC1)c1cccc2c1-c1ccccc1C2=O | . | . | 0 | -14 | . | .
Cc1cccc(/C(N)=N/OC(=O)Cc2cccs2)c1 | 1 | 6% | -11 | 3 | -6 | 33

Source: PubChem
